From PubChem BioAssay AID731 (The Scripps Research Institute Molecular Screening Center, 2007) come the findings set out here.

About 520 (0.26%) of roughly 200,000 compounds were called active. This is one part of a sample in which actives are shown more often than they occur. Unmarked numbers belong to inactive results. No stated cut-off is given here; in the data, active means activation above about 23%; inactive means the rest.

In this assay the target is Peroxisome proliferator-activated receptor gamma (Homo sapiens) (UniProt P37231). In words: enhancers of SRC-3 binding to PPARgamma – biochemical, primary screen (AID 731).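 Further: 0% = DMSO and 100% = reference agonist.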 The conditions noted are these: biochemical PPARgamma/SRC-3 coactivator recruitment assay; at 8 µM; hits give high values.
Chain of Peroxisome proliferator-activated receptor gamma (Homo sapiens) (P37231 whole entry, looked up): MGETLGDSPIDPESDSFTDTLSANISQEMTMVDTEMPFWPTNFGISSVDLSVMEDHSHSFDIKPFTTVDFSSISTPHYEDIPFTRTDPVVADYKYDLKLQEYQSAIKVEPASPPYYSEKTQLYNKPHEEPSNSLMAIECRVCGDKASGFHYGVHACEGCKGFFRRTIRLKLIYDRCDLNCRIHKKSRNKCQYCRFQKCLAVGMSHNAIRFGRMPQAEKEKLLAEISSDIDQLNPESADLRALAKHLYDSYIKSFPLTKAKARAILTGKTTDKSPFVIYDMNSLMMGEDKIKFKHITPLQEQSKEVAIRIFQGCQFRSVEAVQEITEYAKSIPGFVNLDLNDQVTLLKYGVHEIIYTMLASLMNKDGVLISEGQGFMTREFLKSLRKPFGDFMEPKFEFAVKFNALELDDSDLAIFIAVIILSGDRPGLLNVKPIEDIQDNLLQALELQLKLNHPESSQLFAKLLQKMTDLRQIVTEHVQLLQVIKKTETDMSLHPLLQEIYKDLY
Consider `CSC1=NP(=S)(SC)N(C)c2nc3n(c21)CCC3` (stereo not given), for which the activation is 102% (active).

Take `CC[N+](CC)(CC)CCCCCCCCCC[N+](CC)(CC)CC`: the activation is -1.93%.

`CCNc1nc2[nH]c(=O)c3c(c2s1)OC(N)=C(C#N)C3c1cccs1` (stereo not given): the activation was -2.75%.

On to `CCN(CC)c1ccc([N+](=O)[O-])c2cccnc12`, for which the activation was 4.74%.

Consider `CCCCCCN=C(CC)c1c(O)n(CCCC)c(=O)[nH]c1=O`, for which the activation was -4.72%.
